Screens: PubChem BioAssay, Paczesny and Yang Labs, IUPUI and University of Michigan
Shown is part of a subset that was picked to be rich in hits.
ST2 inh: inhibitors of human ST2 (IL1RL1) binding to IL-33, primary screen, biochemical, AlphaLISA; AlphaLISA ST2-Fc/biotin-IL-33 interaction, 1 h; inhibition, % for hits at 17 µM; actives 2.3% (n = 78,000); AID 1259354, 2018; in the data active = inhibition above about 30%
Target sequence (Q01638 whole entry, looked up): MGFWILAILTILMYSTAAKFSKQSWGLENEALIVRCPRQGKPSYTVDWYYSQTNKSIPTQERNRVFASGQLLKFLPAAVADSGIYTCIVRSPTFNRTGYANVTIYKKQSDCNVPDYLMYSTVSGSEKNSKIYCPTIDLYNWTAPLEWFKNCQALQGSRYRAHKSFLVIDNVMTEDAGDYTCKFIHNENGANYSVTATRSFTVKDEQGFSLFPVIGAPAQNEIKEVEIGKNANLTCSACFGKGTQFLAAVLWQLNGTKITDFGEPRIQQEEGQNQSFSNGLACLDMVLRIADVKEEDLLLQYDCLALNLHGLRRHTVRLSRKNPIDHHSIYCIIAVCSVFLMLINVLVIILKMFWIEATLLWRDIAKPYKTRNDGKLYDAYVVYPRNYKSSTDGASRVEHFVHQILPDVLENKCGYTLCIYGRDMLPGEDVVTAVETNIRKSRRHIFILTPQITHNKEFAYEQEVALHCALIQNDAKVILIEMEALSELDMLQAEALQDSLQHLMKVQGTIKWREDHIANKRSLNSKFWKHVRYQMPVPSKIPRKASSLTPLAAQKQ
Each line names hits and unclear results; the compound was inactive in the other large screens; ! = not active in a repeat.

Cc1ccc(S(=O)(=O)N2CCN(c3ccccc3)CC2)cc1[N+](=O)[O-]	ST2 inh 40%
C=CCN1C(=O)S/C(=C/c2ccc(N3CCCC3)o2)C1=O	ST2 inh 44%
OCCN1CCN(CCCc2ccccc2)CC1	none
COc1cccc(NC(=O)N[C@H]2CCN3C(=O)[C@@H](Cc4ccccc4)NC(=O)[C@H]23)c1	none
O=C(Nc1nc(-c2cc3ccccc3oc2=O)cs1)c1c(F)cccc1F	none
Cc1ccc([C@]2(O)NC([S-])=C(C#N)[C@H](c3ccc(F)cc3)[C@H]2[n+]2ccccc2)cc1	none
CCC(=O)Nc1ccc(C(=O)Nc2cc(OC)c(OC)cc2C(=O)O)cc1	none
O=C(Nc1cccc([N+](=O)[O-])c1)c1cc(I)ccc1Cl	none
COc1ccc(N=Cc2c(O)cc(C)c(Cl)c2C)cc1	ST2 inh 43%
O=C(CSc1nc2c(c(=O)n1-c1ccc(F)cc1)SCC2)Nc1ccc(F)cc1	none
CCN(CC)S(=O)(=O)c1ccc(C(=O)N2CCN=C2SCc2ccccc2F)cc1	none
Cc1cc(=O)oc2cc(Cl)c(OCc3ccccc3)cc12	none
O=C(Nc1ccc2c(c1)oc1ccccc12)c1ccc([N+](=O)[O-])o1	none
CC(C)NC(=O)C1(O)c2ccccc2NC(=O)N1c1c(F)cccc1F (configuration not stated)	none
O=C(NC[C@H]1O[C@@H](CO)[C@@H](O)[C@H]1N1CCN(c2ccccc2)CC1)c1cccc(F)c1	ST2 inh 92.0%
O=C(NCc1ccco1)c1ccc2c(c1)N(Cc1ccc(F)cc1Cl)C(=O)CS2	none
CCC(=O)N1CCc2cc(Br)cc(S(=O)(=O)NCc3ccc(F)cc3)c21	none
CCOc1ccc(C=C2C(=O)OC3(CCCCC3)OC2=O)cc1OC	none
Cc1cc(-c2ccccc2)c(C#N)c(N)n1	none
Cn1cc(CC(=O)NCc2ccccn2)c2ccccc21	none
CCOc1ccc(S(=O)(=O)N2CCSC2c2ccc(OC)c([N+](=O)[O-])c2)cc1 (configuration not stated)	none
COc1ccc(CCC(=O)NCc2ccncc2)cc1	none
CCN(CC)c1ccc(C(=O)Nc2nc3c(s2)CC(C)CC3)cc1 (configuration not stated)	none
COc1ccc(C(C[N+](=O)[O-])Sc2ccccc2N)cc1 (configuration not stated)	ST2 inh 32.0%!
Cc1ccc(-n2cc(CN3CCN(c4cnccn4)CC3)c(-c3cccc(C)c3)n2)cc1	none
COc1ccc(/C=C(\C#N)c2ccc([N+](=O)[O-])cc2)c(OC)c1	ST2 inh 48.0%
COC(=O)C1C(=O)NC(SC)=C(C#N)C1c1ccc(C)cc1 (configuration not stated)	none
Cc1ccoc1C(=O)NCCC(=O)Nc1cccc2ccccc12	none
Cc1cccn2c(=O)c3cc(C(=O)Nc4ccccc4C#N)sc3nc12	none
Cc1cc(C)c2ccc(CO)nc2c1O	none
NC(=O)CSc1nc2c([nH]c3ccccc32)c(=O)n1-c1ccccc1	none
CC(C)C(C(=O)Nc1ccccc1Br)N1C(=O)c2ccccc2C1=O (configuration not stated)	none
Cc1ccc(C=Nc2ccc(Br)cc2)cc1	none
Cc1ccc2c(c1)c1c3n2CCN(C(=O)c2ccccc2)C3CCC1 (configuration not stated)	ST2 inh 30%
COc1ccccc1-n1c(O)c(C=Nc2ccc(C)cc2)c2ccccc2c1=O	ST2 inh 34%
O=C(CN1C(=O)c2ccccc2C1=O)Nc1nc(-c2ccncc2)cs1	ST2 inh 36%
O=C(NC1CCCCC1)N[C@H]1CO[C@H]2[C@@H]1OC[C@@H]2n1nnnc1Oc1ccc(-n2ccnc2)cc1	none
O=c1c(-c2ccc3c(c2)OCCCO3)coc2cc(O)cc(O)c12	none
COc1cc(NC(=O)C(C)Oc2ccccc2)c(OC)cc1NC(=O)C(C)Oc1ccccc1 (configuration not stated)	none
COc1ccc(Br)cc1C=Nc1c(-c2ccco2)nc2ccccn12	ST2 inh 30.0%
O=c1/c(=C/c2ccc(-c3cccc([N+](=O)[O-])c3)o2)sc2nc3ccccc3n12	none
CCOC(=O)c1csc(Nc2nc3c(F)cccc3s2)n1	none
COc1ccc(-c2csc(NC(=O)c3cc(=O)c4ccccc4o3)n2)cc1	none
Cn1c(/C=C/c2ccc(Br)cc2)nc2ccccc2c1=O	none
Cc1cc(C)n(-c2nc3ccccc3[nH]c2=O)n1	ST2 inh 46%
Cn1cnc2cc(NCc3ccccc3Cl)ccc21	none
COc1ccc(C2CC(=O)N3CN(c4cccc(Cl)c4)CSC3=C2C#N)cc1 (configuration not stated)	none
CCc1c(C)c(C#N)c2nc3ccccc3n2c1NCCOC	none
O=C(Nc1cc(C(=O)Nc2cccc(O)c2)cc(C(=O)Nc2cccc(O)c2)c1)c1ccccc1	none
COc1c(/C=C2/OC(=O)c3c2cc(C)[nH]c3=O)ccc(Cl)c1Cl	none
COc1ccc(-c2noc([C@@H]3C[C@@H](O)CN3Cc3cccc(C#N)c3)n2)cc1	ST2 inh 58%
Cc1[nH]c2ccccc2c1C=C1C(=O)OC2(CCCCC2)OC1=O	ST2 inh 48.0%
Nc1nc2n(n1)C(c1ccc(OCc3ccccc3)cc1)CC(c1ccc(F)cc1)N2 (configuration not stated)	none
N#C/C(=C\Nc1ccccc1F)c1nc(-c2cc3cc([N+](=O)[O-])ccc3oc2=O)cs1	none
O=C(c1ccco1)N1CCN(C(=O)c2cccn3c(=O)c4c5c(sc4nc23)CCCC5)CC1	none
CC1(C)CC(=O)C(C(C2=C(O)CC(C)(C)CC2=O)c2cccc(O)c2)C(=O)C1 (configuration not stated)	none
O=C(CSc1ncnc2nc[nH]c12)c1cccc([N+](=O)[O-])c1	none
COc1ccc(Br)cc1C1C(C(=O)OC2CCCCC2)=C(C)Nc2ncnn21 (configuration not stated)	none
CCN(CC)c1ccc(CNc2ccc3c(c2)ncn3C(C)(C)C)cc1	ST2 inh 40.0%
Cc1ccc(/C=C2/SC(N3CCC(C)CC3)=NC2=O)o1	ST2 inh 30.0%
O=C(NCc1ccc(Cl)cc1)C(=O)Nc1ccc([N+](=O)[O-])cc1	none
O=C(NCCc1nc2cccnc2n1-c1ccccc1)NC1CCCCC1	none
Cc1nc(CN2CCN(C(=O)c3cn(CCN4CCCCC4)nn3)CC2)cs1	none
Cc1[nH]n(-c2ccccc2)c(=O)c1C=Nc1c(C)[nH]n(-c2ccccc2)c1=O	none
COc1cc(C(=O)Nc2nc3c(s2)CCCC3)cc(OC)c1OC	none
CCOc1cc(C=C2C(=O)OC(C)(C(C)(C)C)OC2=O)ccc1OC (configuration not stated)	none
CCCSc1nnc2c(n1)OC(c1ccncc1)N(C(C)=O)c1ccccc1-2 (configuration not stated)	none
Cc1c(C(c2ccco2)c2c(C)n(C)n(-c3ccccc3)c2=O)c(=O)n(-c2ccccc2)n1C	none
Cn1c(=O)cc(SCC(=O)Nc2ccc(F)cc2)c2ccc(Cl)cc21	none
OC1CCN(Cc2ccc(F)cc2)CC1	none
O=C(Nc1ccc([N+](=O)[O-])cc1)c1cc(I)ccc1Cl	none
